Measured values: PubChem BioAssay AID1063 (University of Pittsburgh Molecular Library Screening Center, 2008)
Among all 200,000 compounds or so, about 18,000 (9%) were called active. Shown is part of a subset that was picked to be rich in actives. Unmarked numbers belong to inactive results. Cut-off read from the data, not from the text of the source: active = inhibition above about 50%; inactive = the rest.

Assay: Leishmania major promastigote growth inhibition, primary screen (AID 1063);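 note: promastigotes grown with compound for 44 hours at 28 °C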
Conditions: Leishmania major promastigotes, resazurin fluorescence viability; at 10 µM; active compounds read high

Going from `CCOCCCNC(=O)C(NC(=O)Cc1c[nH]c2ccccc12)c1ccc(OC)cc1` (configuration not stated) to `COc1ccc(CCNC(=O)COC(=O)Cc2cc(OC)c(OC)c(OC)c2)cc1`, the inhibition rises from -7.71% to -3.11%.

Compared with `COc1cc(C=O)c(Br)cc1OCC(=O)NCc1ccccc1`, `CC(=O)Nc1cccc(OCC(=O)/C=C2\N(C)c3ccccc3C2(C)C)c1` is higher in inhibition: 4.2% for the first, 48.1% for the second.

First: Cc1cc(N2CCN(Cc3ccc4c(c3)OCO4)CC2)n2ncnc2n1
Second: Fc1ccc2[nH]c3c(N4CCSCC4)ncnc3c2c1
The inhibition of the first is lower: 12.7% for the first, 35.5% for the second.

First: Nc1nnnn1CC(=O)N/N=C/c1ccc(-c2cccc(Cl)c2)o1
Second: COc1cccc(NC(=O)C(Sc2nnnn2C)c2ccccc2)c1 (configuration not stated)
The inhibition of the first is lower: -9.69% for the first, 10.5% for the second.

Going from `COc1ccc(/C=N/n2c(C)cc(C)cc2=O)cc1` to `CCOC(=O)c1ccc(NC(=S)Nc2cc(C)cc(C)n2)cc1`, the inhibition rises from -6.47% to 5.79%.

First: CC(CN1CCCCC1)OC(=O)c1ccccc1Cl (configuration not stated)
Second: O=C(c1ccc(OC2CCN(Cc3ccccn3)CC2)cc1)N1CCCCCC1
The inhibition of the first is lower: -4.92% for the first, 39.9% for the second.

Compared with `CC(C)c1csc(CN2CCC(CO)(Cc3ccccc3)CC2)n1`, `O=C(O)CSc1nccc2ccccc12` is lower in inhibition: 14.2% for the first, -6.68% for the second.

Compared with `CC1COc2ccccc2N1S(=O)(=O)c1ccccc1` (configuration not stated), `O=C(Nn1cnc2ccccc2c1=O)c1ccccc1` is lower in inhibition: 15.8% for the first, -0.77% for the second.

Compared with `CN1CCN(CCC(=O)N/N=C/C=C2\N(C)c3ccccc3C2(C)C)CC1`, `CC1CCC(C(C)C)C(=O)/C1=C\c1ccc(NC(=O)CCC(=O)O)cc1` (configuration not stated) is lower in inhibition: 4.61% for the first, 4.09% for the second.

Compared with `O=C(c1ccccc1Cl)N(Cc1ccccc1F)N1C(=O)CCCC1=O`, `Cc1nn(-c2ccccc2)c(Cl)c1C(=O)Nc1ccccc1` is higher in inhibition: -3.99% for the first, 1.56% for the second.

First: O=C(O)CC(SCC(=O)Nc1ccc(Br)cc1)C(=O)O (configuration not stated)
Second: CN(CCOc1ccc(Br)cc1)CC(=O)Nc1cccc(S(=O)(=O)NC2=NCCC2)c1
The inhibition of the first is lower: -3.9% for the first, -1.24% for the second.

First: c1ccc2c(c1)OCC(c1nn3cnnc3s1)O2 (configuration not stated)
Second: CC(O)c1nc2ccccc2n1Cc1ccc([N+](=O)[O-])cc1 (configuration not stated)
The inhibition of the first is lower: -7.7% for the first, -2.56% for the second.

Going from `Cc1onc(-c2ccccc2)c1C(=O)NNC(=S)NC(=O)c1ccc(F)cc1` to `O=C(NC1CC1)c1ccc(-c2ccccc2)cc1`, the inhibition rises from -0.74% to 6.37%.

Going from `CCn1nc(C)c(CN2CCN(Cc3ccc(OC)c(C)c3C)C(CCO)C2)c1C` (configuration not stated) to `COc1ccc(CN(C)Cc2nc3cc(OC)c(OC)cc3c(=O)[nH]2)c(OC)c1`, the inhibition falls from 5.83% to 1.39%.

Going from `COc1ccc(Br)cc1/C=N/NC(=O)c1cccc(S(=O)(=O)N2CCOCC2)c1` to `O=C(c1cccc(S(=O)(=O)N2CCOCC2)c1)N1CCOCC1`, the inhibition falls from 14.1% to -2.4%.

Going from `O=C(Nc1ccc2oc(-c3ccccc3F)nc2c1)c1ccco1` to `Cc1cccc(NC(=O)CN2C(=O)c3ccccc3C2=O)c1C`, the inhibition falls from 9.45% to -7.46%.

Compared with `CS(=O)(=O)n1nc(-c2ccco2)nc1N`, `Cc1cc([N+](=O)[O-])nn1CCCC(=O)Nc1cccnc1Cl` is lower in inhibition: -6.28% for the first, -6.69% for the second.

Going from `CONc1nc2nonc2nc1NOC` to `CCOc1ccc2nc(SC(CC)C(=O)Nc3cc(C)on3)sc2c1` (configuration not stated), the inhibition rises from -1.47% to 6.15%.

Going from `Cc1nn(-c2ccccc2)c(Cl)c1/C=C/C(=O)c1ccc(O)cc1` to `CCN(C(=O)c1ccc(Br)cc1)c1ccccc1`, the inhibition falls from 44.1% to 3.92%.

Compared with `CCCOC(=O)c1c(NC(=O)c2cnn3c2NC(c2ccccc2)CC3C(F)(F)F)sc2c1CCCC2` (configuration not stated), `O=C(COc1ccc(Cl)cc1)NCc1nnc(SCC(=O)NCC2CCCO2)o1` (configuration not stated) is lower in inhibition: 4.09% for the first, -8.43% for the second.

Going from `CCOC(=O)N1CCC(=NNC(N)=O)CC1` to `CCNC(=O)NNC(=O)C1CC(c2cccs2)=NO1` (configuration not stated), the inhibition rises from -11.1% to -8.39%.

First: Cc1cc(C)cc(OCC(=O)Nc2nc3ccc([N+](=O)[O-])cc3s2)c1
Second: COc1ccc2nc(Nc3nc4ccc(NC(C)=O)cc4s3)sc2c1
The inhibition of the first is lower: -2.84% for the first, 6.91% for the second.

Going from `O=C(NC1CCCCC1)c1cc([N+](=O)[O-])ccc1N1CCOCC1` to `O=C(C1CCN(S(=O)(=O)c2cccs2)CC1)N1CCCCCC1`, the inhibition rises from -6.49% to -2.87%.

Compared with `Cc1cc(NC(=O)CSc2nc3cc(Cl)ccc3c(=O)n2Cc2ccco2)no1`, `Cc1ccc(COc2ccc(C(=O)NN)cc2)cc1` is lower in inhibition: 4.4% for the first, -1.34% for the second.

First: COc1ccc(-c2cc(-c3ccc(N)cc3)nc(N)c2C#N)cc1OC
Second: O=C(CSCc1ccc([N+](=O)[O-])cc1)NCCSCc1ccccc1
The inhibition of the first is lower: -6.13% for the first, 12.9% for the second.

`CS(=O)(=O)N1CCC(C(=O)N2CCN(c3ccccc3)CC2)CC1` gave an inhibition of -3.18%.

For `Fc1ccc2[nH]c3c(N4CCN(Cc5ccc6c(c5)OCO6)CC4)ncnc3c2c1`, the inhibition was 77.8% (active).
For `CCC(C)CN1CCC(CO)(Cc2ccccc2Cl)CC1` (configuration not stated), the inhibition was 82.2% (active).
With `CN1/C(=C\C=C2\N=C(c3ccc(F)cc3)OC2=O)C(C)(C)c2ccccc21` the inhibition was 63.4% (active).
In the case of `CC1(C)CC(=O)CC2(C1)NCC(c1ccccc1Cl)c1c2[nH]c2ccccc12` (configuration not stated), the inhibition is reported as 53.5% (active).
For `O=C(Nc1nnc(C2COc3ccccc3O2)o1)c1ccc(F)cc1` (configuration not stated), the inhibition was 84.8% (active).
For `O=C(N/N=C/c1ccc([N+](=O)[O-])o1)c1cccc(S(=O)(=O)N2CCOCC2)c1`, the inhibition was 99.2% (active).
In the case of `Cc1ccc(C(=O)/C=C/c2c(C)nn(-c3ccccc3)c2Cl)cc1`, the inhibition is reported as 73.7% (active).
For `CCOc1ccc2nc(Nc3nc4ccc(NC(C)=O)cc4s3)sc2c1`, the inhibition was 72.1% (active).
In the case of `CCOc1ccc2nc(NC(=O)c3cc([N+](=O)[O-])ccc3N3CCOCC3)sc2c1`, the inhibition is reported as 96% (active).
With `CC(=O)N1c2ccccc2N(Cc2ccc([N+](=O)[O-])cc2)C(=O)C1(C)C` the inhibition was 51.9% (active).
For `O=C(C1CCN(S(=O)(=O)c2ccc(Br)s2)CC1)N1CCN(C2CCCCC2)CC1`, the inhibition was 59.6% (active).
